GIRK2 act: activators of NPY4-receptor-primed GIRK2 channels, summary, cell-based, HEK293, thallium flux; activation (% efficacy), % for hits at 37.5 µM; G protein-activated inward rectifier potassium channel 2 (Homo sapiens), P48051; AID 1259324, 2017; HEK293 GIRK2/NPY4 cells, thallium flux fluorescence; 34,000 tested, under 10 active;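 active = primary screen hit, no activity in plain HEK293 cells, and in GIRK2-only cells above 5% efficacy rising with concentration; inactive = the rest, including fluorescent compounds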;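 also: efficacy is normalized control-subtracted fluorescence 15 s after thallium addition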
AMPAR-TARP mod: modulators of GluA2-stargazin AMPA receptor complexes, primary screen, cell-based, membrane potential dye; Voltage-dependent calcium channel gamma-2 subunit (Mus musculus) + Glutamate receptor 2 …; HEK293 GluA2+stargazin, membrane potential dye (FDSS), glutamate EC50; hits were called plate by plate, in both directions; calls only at 30 µM; 40,000 tested, 3.5% active; AID 1259245, 2017;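 active = any of four per-well response measures lying three or more SD from its plate-wide compound average, in either direction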
* = called active by the depositor; i = inactive; nt = no result given; + = active, no number; ! = not confirmed by another sample. Only a selection was taken, and hits are over-represented in it overall.

SMILES	GIRK2 act	AMPAR-TARP mod
Cc1nnc2ccc(N3CCN(S(=O)(=O)c4ccccc4Cl)CC3)nn12	i	+
Cc1ccc(C)c(S(=O)(=O)NCCNc2cc(-n3ccnc3C)ncn2)c1	i	i
CC1=C(C(=O)Nc2cc(C(F)(F)F)ccc2Cl)C(c2ccc(C)cc2)C2=C(CCCC2=O)N1 (centres undefined)	nt	+
O=S(=O)(c1ccc(Oc2ccccc2Cl)cc1)N1CCCC1	nt	+
CCn1nnc2c(=O)n(Cc3cccc(C(F)(F)F)c3)cnc21	i	i
Cc1ccccc1NC(=O)Cn1c(Cc2ccccc2)nc2ccccc21	i	+
COCCn1c(=NC(=O)CS(=O)(=O)c2ccc(OC)cc2)sc2cc(F)cc(F)c21	i	i
Cc1ccc(Nc2cc(N3CCN(C(=O)c4ncccn4)CC3)nc(C)n2)cc1	i	+
O=C(Nc1nc(-c2cccnc2)cs1)C1CCN(S(=O)(=O)c2ccc(Cl)s2)CC1	nt	+
Cn1c(=O)c2c(nc(N3CCOCC3)n2CCSc2nc3ccccc3s2)n(C)c1=O	nt	i
O=C(Nc1nc(-c2cccnc2)cs1)C1CCN(S(=O)(=O)c2cccs2)CC1	nt	i
Cc1ccccc1Cn1cc(C(=O)Nc2c(C)cccc2C)ccc1=O	i	+
CC(C)(C)OC(=O)N1CCC(Cn2c(C(F)(F)F)nc3ccccc32)CC1	i	+
COc1ccc(S(=O)(=O)NCC#CCN2CCc3ccccc3C2)cc1C	i	+
Cn1ccnc1N1CCN(C(=O)c2ccc(N3C(=O)CCC3=O)cc2)CC1	i	i
COc1ccc(-n2c(C)cn3c4c(=O)n(CC(C)C)c(=O)n(C)c4nc23)cc1	nt	i
Cc1ccc(-n2ncc3c(=O)n(NC(=O)C4(c5ccc(Cl)cc5)CCCC4)cnc32)cc1	nt	i
COc1ccc(S(=O)(=O)N2CCN(Cc3nnnn3-c3ccccc3)CC2)cc1OC	i	i
Cc1cc(C)n(CC(=O)N2CCN(c3ccccc3O)CC2)n1	nt	i
Cc1ccc(N2CC(C)Cn3c2nc2c3c(=O)n(CCN3CCOCC3)c(=O)n2C)cc1 (centres undefined)	nt	i
Cc1ccc(F)cc1S(=O)(=O)NCCNc1cc(-n2cccn2)ncn1	i	i
Cn1c(=O)[nH]c(=O)c2c1nc(N1CCN(CC(N)=O)CC1)n2Cc1ccccc1	nt	+
COc1ccccc1NC(=O)N1CCN(c2ccc3nnc(-c4ccco4)n3n2)CC1	i	i
Cc1ccc(CN2N=NC3C(=O)N(c4ccccc4)C(=O)C32)cc1 (centres undefined)	i	i
Cn1cccc1C(O)CNC(=O)C(=O)Nc1ccon1 (centres undefined)	i	i
SMILES	GIRK2 act	AMPAR-TARP mod
CCCCCCCCn1c(C)c(C)n2c3c(=O)n(C)c(=O)n(C)c3nc12	i	i
COCCNC(=O)Cn1nc2c(c1NC(=O)Cc1cccs1)CSC2	i	i
CC(C)N(CC#CCNS(=O)(=O)c1cc(F)ccc1F)C(C)C	nt	i
CC(=O)c1sc2nc(-c3ccco3)c3c(c2c1N)CCCC3	nt	+
CC1CCN(S(=O)(=O)c2ccc(-c3nc(C#N)c(N4CCC(C(N)=O)CC4)o3)cc2)CC1	i	i
CCS(=O)(=O)N1CCCc2cc(NC(=O)Nc3cc(Cl)ccc3OC)ccc21	i	+
Cc1cc(C)nc(Nc2nc(N)c3ccccc3n2)n1	nt	+
COc1cccc(C(CNC(=O)c2ccc([N+](=O)[O-])cc2Cl)N2CCOCC2)c1 (centres undefined)	nt	i
COc1cc(C)c(S(=O)(=O)NCCOc2ccc(-c3ccc(C)cc3)nn2)cc1C	i	i
Cc1cccc2sc(NC(=O)c3ccc(=O)n(Cc4ccc(Cl)cc4)c3)nc12	i	i
N#Cc1cccc(NC(=O)CSc2ncc(S(=O)(=O)c3cccs3)c(N)n2)c1	i	i
COc1ccc(-n2c(C)cn3c4c(=O)n(CCN5CCCCC5)c(=O)n(C)c4nc23)c(OC)c1	nt	i
O=C(NCC1CCCO1)c1cc(N2C(=O)CCS2(=O)=O)ccc1Cl (centres undefined)	i	i
O=C(NCC1CCN(S(=O)(=O)C2CC2)CC1)c1cccc(F)c1	i	i
O=C(/C=C/c1ccccc1)NCC1CCN(Cc2ccsc2)CC1	i	+
CCOC(=O)N1CCc2nc(NC(=O)c3cccs3)sc2C1	i	i
O=C(Cc1cc(-c2ccc3c(c2)OCO3)on1)NCc1ccc2c(c1)OCO2	i	i
Cc1ccc(N2CC(NC(=O)c3ccccc3C(F)(F)F)CC2=O)cc1 (centres undefined)	nt	i
COc1ccc(Cl)cc1S(=O)(=O)N1CCCCCC1	nt	+
CC(C)c1nnc(-c2cc3ccccc3n2CC(=O)N2CCOCC2)o1	nt	i
COCCNC(=O)Cn1nc2c(c1NC(=O)C1(c3ccc(Cl)cc3)CCCC1)CSC2	i	+
CCc1ccc(S(=O)(=O)NCC2CCN(C3CCCC3)CC2)s1	i	+
COc1ccccc1-c1c(C)oc2cc(OC(=O)N3CCOCC3)ccc2c1=O	nt	i
COc1ccc(-c2nnc(NC(=O)C3CC3)o2)c(OC)c1	nt	+
CCOC(CNC(=O)C(=O)Nc1c2c(nn1C(C)(C)C)CSC2)OCC	i	i
SMILES	GIRK2 act	AMPAR-TARP mod
O=C(NCc1cccs1)NCC(O)(c1cccs1)C1CC1 (centres undefined)	i	i
Cc1cccc(NC(=O)CC2SC(=O)N(CC(=O)c3ccccc3)C2=O)c1 (centres undefined)	i	+!
CCC(=O)Nc1ccc(SCC(=O)Nc2ccc(OC)c(OC)c2)nn1	i	nt
CCN(C1CCCCC1)S(=O)(=O)c1cc(C(C)C)c(C)cc1OC	nt	+
O=C(Cn1cc(-c2nc(-c3cccs3)no2)ccc1=O)NCc1ccccc1	i	i
CC(=O)Nc1ccc2c(c1)CC(=O)N2C	nt	i
O=C(Cc1csc(Nc2ccccc2)n1)N1CCN(c2ccccc2)CC1	i	i
O=C(C1CCCC1)N1CCc2ccc(NS(=O)(=O)Cc3ccccc3)cc21	i	+
Cc1ccc(/C=C/C(=O)Nc2ccccc2C#N)o1	i	i
OC(COCCOc1ccc(Cl)cc1)CN1CCN(c2ccccc2F)CC1 (centres undefined)	nt	i
Cc1ccnc(Nc2ccc(NCCNS(=O)(=O)c3ccc(F)cc3)nn2)c1	i	+
Cc1ccc(C(=O)Nc2ccc(SCC(=O)Nc3nc(C)cs3)nn2)cc1	i	i
CCC(=O)Nc1nnc(-c2ccc3c(c2)CCCC3)o1	i	i
Cc1cc(C)c(C)c(OCC(O)CN2C(C)(C)CC(O)CC2(C)C)c1 (centres undefined)	i	+
CC(C)c1nnc(C2CCN(C(=O)Nc3ccc(C(C)(C)C)cc3)CC2)o1	i	i
COc1ccccc1N1CC(C)Cn2c1nc1c2c(=O)n(Cc2cccc(C)c2)c(=O)n1C (centres undefined)	nt	i
